We go through 55 compounds from article PMC4336329 (PLoS ONE, 2015).

Structures are written as SMILES. The campaign covered roughly 310,000 compounds. About 14,000 (4.5%) showed an effect of 50% or more. The effect is printed as a negative number. The sample holds strong results, similar compounds and a random draw of the others, so the mix is not that of the screen.
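Also: peak tail current of the secondary pulse compared with the same well before compound.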

The target in this assay is human ether-à-go-go-related gene (hERG) potassium channel (human, UniProt Q12809). The experiment in a line: primary screen, population patch clamp on CHO cells stably expressing hERG; higher = less effect of the substance.
Sequence of human ether-à-go-go-related gene (hERG) potassium channel (Q12809 whole entry, looked up): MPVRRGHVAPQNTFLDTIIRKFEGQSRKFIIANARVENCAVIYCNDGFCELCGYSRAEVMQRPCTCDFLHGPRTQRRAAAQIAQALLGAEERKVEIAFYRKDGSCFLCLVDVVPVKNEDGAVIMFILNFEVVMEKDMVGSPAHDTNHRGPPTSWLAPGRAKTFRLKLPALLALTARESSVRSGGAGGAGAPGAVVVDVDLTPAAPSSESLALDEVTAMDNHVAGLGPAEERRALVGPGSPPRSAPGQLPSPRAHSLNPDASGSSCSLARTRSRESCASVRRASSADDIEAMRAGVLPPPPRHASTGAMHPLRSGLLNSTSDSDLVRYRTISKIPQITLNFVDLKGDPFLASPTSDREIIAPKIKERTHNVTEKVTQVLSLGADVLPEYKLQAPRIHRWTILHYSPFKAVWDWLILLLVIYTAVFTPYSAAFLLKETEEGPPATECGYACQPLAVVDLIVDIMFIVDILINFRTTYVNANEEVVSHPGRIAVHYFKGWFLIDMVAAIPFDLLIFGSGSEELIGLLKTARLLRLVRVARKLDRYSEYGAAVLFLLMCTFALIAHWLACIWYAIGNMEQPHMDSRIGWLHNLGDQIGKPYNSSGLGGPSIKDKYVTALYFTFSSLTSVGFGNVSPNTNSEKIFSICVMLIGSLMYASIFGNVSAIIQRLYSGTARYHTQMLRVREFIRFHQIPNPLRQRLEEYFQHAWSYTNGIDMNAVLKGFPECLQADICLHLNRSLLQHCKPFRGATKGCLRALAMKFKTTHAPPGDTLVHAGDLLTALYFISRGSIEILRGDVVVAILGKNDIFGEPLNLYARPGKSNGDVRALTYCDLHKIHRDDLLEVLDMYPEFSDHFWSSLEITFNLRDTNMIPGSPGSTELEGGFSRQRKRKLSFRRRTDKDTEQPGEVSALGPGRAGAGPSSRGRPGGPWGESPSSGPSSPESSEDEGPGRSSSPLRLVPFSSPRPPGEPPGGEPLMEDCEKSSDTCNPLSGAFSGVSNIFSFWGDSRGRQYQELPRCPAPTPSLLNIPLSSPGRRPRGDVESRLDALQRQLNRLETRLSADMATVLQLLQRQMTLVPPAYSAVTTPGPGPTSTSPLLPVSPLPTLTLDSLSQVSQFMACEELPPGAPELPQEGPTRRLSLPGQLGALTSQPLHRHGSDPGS
For `CCCC12CN3CCN(CC(C3)/C1=N\NC(=O)c1ccc(C(C)(C)C)cc1)C2`, the “hERG current change (%, negative = inhibition) at 10uM” value is -14.4%. With `CC(C)CN(CCCNC(=O)CN1N=C(c2ccc(Cl)cc2)CCC1=O)CC(C)C`, the “hERG current change (%, negative = inhibition) at 10uM” value is listed as -21.8%.

On to `COc1ccc(S(=O)(=O)N2CCN(CC(=O)Nc3ccccc3OC)CC2)cc1`, for which the “hERG current change (%, negative = inhibition) at 10uM” value was -5.56%.

Regarding `COC(=O)C1=CN(c2ccc(Cl)cc2)C=C(C(=O)OC)C1c1ccc([N+](=O)[O-])cc1`, the “hERG current change (%, negative = inhibition) at 10uM” value is 16.2%. In the case of `Cc1ccc(CNS(=O)(=O)CCNC(=O)c2ccccc2)cc1` it was -33.5%; in that of `COc1cc(/C=N/NC(=O)CCN2CCN(Cc3ccccc3)CC2)cc(OC)c1OC`, -29.2%.

As for `Cc1cc(C)c2[nH]c(=O)c(CN(Cc3ccccc3)C(=S)NCCCN(C)C)cc2c1`, the “hERG current change (%, negative = inhibition) at 10uM” value was -52.8%. Turning to `C=CCS(=O)(=O)N1CCCC(N(C)CCc2ccc(OC)c(OC)c2)C1` (stereo not shown), the “hERG current change (%, negative = inhibition) at 10uM” value is on record as -16.1%. Turning to `O=c1[nH]c2cc3c(cc2cc1CN(Cc1cccnc1)Cc1nnnn1Cc1ccco1)OCCO3`, the “hERG current change (%, negative = inhibition) at 10uM” value is listed as -4.69%.

On to `O=C(NCCN1CCOCC1)c1cnn2c(-c3ccccc3)cc(-c3ccccc3)nc12`, for which the “hERG current change (%, negative = inhibition) at 10uM” value is listed as -72.5%.

In the case of `COc1ccc(CNC(=O)CC23CC4CC(CC(C4)C2)C3)cc1`, the “hERG current change (%, negative = inhibition) at 10uM” value stood at 20.4%. For `Cc1csc(=O)n1CCC(=O)OCc1nnc(-c2ccccc2)o1` the value was -8.45%; for `CCN(CC)S(=O)(=O)c1ccc(OC)c(NC(=O)C2CC(=O)N(c3ccc(C)cc3)C2)c1` (stereo not shown), -19.6%. In the case of `CN(Cc1ccccc1F)c1nc(-c2cccnc2)nc2ccccc12` it was 3.92%; in that of `CCn1cc(C(=O)NC2CCCCC2)c(=O)c2ccc(C)nc21`, 8.6%; in that of `Cc1c(CCOC(=O)CC23CC4CC(CC(C4)C2)C3)sc[n+]1Cc1ccccc1.[Cl-]`, -42.1%.

On to `COc1ccc(CCn2c(=N)c(S(=O)(=O)c3ccc(Cl)cc3)cc3c(=O)n4ccccc4nc32)cc1`, for which the “hERG current change (%, negative = inhibition) at 10uM” value amounted to 20.5%. In the case of `CCOC(=O)c1c(C)n(-c2ccc(C)cc2)c2ccc(O)c(CN(C)C)c12.Cl` it was -74.2%; in that of `COc1cc2c(cc1OC)-c1nnc(-c3ccco3)n1C1(CCCC1)C2`, -8.01%. In the case of `COc1ccc(C2=NS(=O)(=O)N(C)C(C(=O)NCc3ccccn3)=C2)cc1` it was -33.9%. As to `CCOc1cc(C(=O)N(C)CC(=O)Nc2cccc(F)c2)ccc1OCC(=O)N1CCCCC1`, the “hERG current change (%, negative = inhibition) at 10uM” value was -14.1%. For `CCOC(=O)c1nc2ccccc2c(C)c1C.Cl` the value was -5.73%; for `O[C@@H]1CCCN2CCc3c([nH]c4ccccc34)[C@H]12`, 10.9%; for `CCOC(=O)CC1C(=O)NCCN1C(=O)Nc1ccc(Cl)cc1` (stereo not shown), 2.37%. In the case of `O=C(c1ccco1)N1CCN(C(=O)C2CC(c3ccc(F)cc3)=NO2)CC1` (stereo not shown) it was -72.5%; in that of `CCc1cc(=O)oc2cc(C)cc(OC(C)C(=O)NCc3ccncc3)c12` (stereo not shown), -56.8%; in that of `COc1ccc(CN2CCOCCOCCOCCOCC2)cc1`, -36%. In the case of `CC(C)(C)c1ccccc1OCCOCCN1CCCCCC1.O=C(O)C(=O)O` it was -39.1%; in that of `CCOC(=O)Cn1c(=O)c2c(nc(N3CCOCC3)n2C)n(C)c1=O`, -4.47%.

As for `O=C(Nc1ccc2c(c1)OCO2)c1ccc(Cl)s1`, the “hERG current change (%, negative = inhibition) at 10uM” value is recorded as -2.22%. With `COc1ccccc1CN1CCN(Cc2cc(OC)c(OC)cc2OC)CC1.O=C(O)C(=O)O`, the “hERG current change (%, negative = inhibition) at 10uM” value is recorded as -11.2%. In the case of `CCCCN(C)CCNC(=O)c1cc2c(-c3ccccc3F)nn(C)c2s1` it was -48%; in that of `Cc1ccc(C2Nc3cccc4cccc(c34)N2)s1`, -4.53%; in that of `CC(C)(C)c1ccc(C(=O)N2CCC3(CC2)NCCc2[nH]cnc23)cc1`, -8.51%. In the case of `Cn1cc2cccc([N+](=O)[O-])c2n1` it was 2.69%; in that of `CCCNS(=O)(=O)c1ccc(OCC(=O)N2CCN(Cc3ccc4c(c3)OCO4)CC2)c(C)c1`, -61.6%. Regarding `Cc1cc(Cn2nc(C(=O)NCc3cccc(C(F)(F)F)c3)cc2-c2ccccc2)on1`, the “hERG current change (%, negative = inhibition) at 10uM” value is given as -57%. For the compound `Cc1ccc(C)c(-n2c(Cc3cc(=O)[nH]c(=O)[nH]3)nnc2SCC(=O)NCc2ccco2)c1`, the “hERG current change (%, negative = inhibition) at 10uM” value is listed as 4.83%. With `Fc1cccc(CSc2nnc3ccc(-c4ccncc4)nn23)c1`, the “hERG current change (%, negative = inhibition) at 10uM” value is -60.4%. In the case of `Cc1cc(CN2CCCC(C(=O)Nc3cccc(-n4cccn4)c3)C2)cc(C)c1O` (stereo not shown) it was -42%; in that of `CCOc1ccc2oc(C(=O)O)c(C)c2c1`, 4.62%; in that of `C=Cc1ccc2c(c1)OCCOCCOCCOCCOCCO2`, -71.2%. In the case of `Cn1ccc(NS(=O)(=O)c2cc(Br)ccc2Br)n1` it was 0.158%; in that of `CN(Cc1cnccn1)Cc1cn(Cc2ccccc2)nc1-c1ccc2c(c1)OCO2`, -23%; in that of `CN1C(=O)N2CN(C3CCCCC3)CN3C(=O)N(C)C1C23` (stereo not shown), 9.88%. On to `COc1ccc(C/C(C)=N/NC(=O)c2ccncc2)cc1`, for which the “hERG current change (%, negative = inhibition) at 10uM” value is on record as -7.41%. For `CCOC(=O)c1c(CNCCN(CC)CC)n(C)c2cc(Br)c(OC)cc12.Cl` the value was -68.5%; for `O=C(CCn1cnc2ccccc2c1=O)Nc1ccc2c(c1)OCCO2`, 15.1%; for `Cc1nn(-c2ccccc2)c(Cl)c1C1C(C#N)=C(N)Oc2c1c(=O)oc1ccccc21` (stereo not shown), 6.87%. In the case of `O=C(c1cccc(-n2cccc2)c1)N1CCN(S(=O)(=O)c2ccccc2)CC1`, the “hERG current change (%, negative = inhibition) at 10uM” value is -32%. On to `Cc1cc(C(=O)OCC(=O)c2ccc(Cl)c([N+](=O)[O-])c2)c2cccc(C)c2n1`, for which the “hERG current change (%, negative = inhibition) at 10uM” value was 6.36%. In the case of `N=c1c2c(-c3ccccc3)c(-c3ccccc3)n(Cc3ccco3)c2ncn1CCCn1ccnc1` it was -74.3%. For `N#CC1(c2ccccc2)CCC(NCCc2ccccc2)CC1.O=C(O)C(=O)O` (stereo not shown) the value was -69.5%; for `O=C(Nc1ccccn1)c1ccc2c(c1)OCCO2`, 11.5%; for `O=C(CSc1n[nH]c(-c2ccncc2)n1)NCCc1ccccc1`, 13.2%.
